Test results taken from PubChem BioAssay (Tox21).
Inconclusive results are not listed. The source made the active and inactive calls. Unless noted, calls follow the shape of the dose curve; as a rule, active = well fitted curve in the direction sought with a large enough effect in the repeat runs; inconclusive = weak or mixed curves; inactive = no such curve, though single readings can be large; an effect the other way counts as inactive or inconclusive.

Columns and labels:
[1] = qHTS assay to identify small molecule agonists of the hypoxia (HIF-1) signaling pathway (AID 1224846; active = well fitted activation curve with a large enough effect in the signal ratio in the repeat runs, not every such curve was filed as active; the % refers to the signal ratio)
How it was run: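 Reporter induction in HRE-bla ME-180 cells is taken as agonism: cells sit 5 hrs after plating, receive compounds or DMSO only, incubate 17 hrs at 37C under 5% CO2, and are loaded with CCF4-AM for beta-lactamase FRET measurement.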

[2] = qHTS assay to identify small molecule agonists of H2AX - cell viability counter screen (AID 1224847; calls by dose curve; also: nearly all actives have a fitted effect of over 30% in size; also: potency is read from the fitted curve at half-maximal effect; as to activity change, negative = cytotoxicity: top concentration of the series differs between compounds)
How it was run: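 Cytotoxicity counter screen in wild-type CHO-K1 cells: a 3 hr compound treatment at 37C across 15 concentrations, followed by CellTiter-Glo luminescence to gauge viable cells.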

[3] = qHTS assay to identify small molecule antagonists of the estrogen related receptor (ERR) signaling pathway from Tox21 library (AID 1224848); also: nearly all actives have a fitted effect of over 50% in size
How it was run: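 First, 2,000 ERR cells per well were plated and held 6 h at 37 C/5% CO2. Next, compounds in DMSO were pinned in and left 18 h at 37 C. Finally, ONE-Glo was added and luminescence read after 30 min at room temperature.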

[4] = qHTS RealTime-Glo MT Cell Viability Assay in HEK293 cells - 32 hour (AID 1224868); also: top concentration of the series differs between compounds; nearly all actives have a fitted effect of over 50% in size
How it was run: (§1)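 Nonlytic real-time viability readout: viable cells convert prosubstrate to NanoLuc substrate, giving luminescence proportional to live cell number. HEK293, 600 cells/well, compound added after 5 h, continuous culture at 37 C.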

[5] = A CellTox Green Cytotoxicity Assay to monitor cytotoxicity in HEK293 cells - 0 hour (AID 1224869); also: nearly all actives have a fitted effect of over 50% in size
How it was run: (§2)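 Tox21 screen in HEK293: membrane-impermeant cyanine dye fluoresces on binding dead-cell DNA; compound pinned 5 h post-seeding, plates held at 37 C, signal read repeatedly through 40 h.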

[6] = qHTS RealTime-Glo MT Cell Viability Assay in HepG2 cells - 40 hour (AID 1224870); also: nearly all actives have a fitted effect of over 50% in size
How it was run: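 HepG2 cells mixed with RealTime-Glo MT reagents (NanoLuc plus cell-permeant prosubstrate) were seeded at 600 cells/well, incubated 5 h at 37 C/5% CO2, then pinned with compounds in DMSO; nonlytic luminescence tracked viability during 40 h treatment.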

[7] = A CellTox Green Cytotoxicity Assay to monitor cytotoxicity in HEK293 cells - 40 hour (AID 1224871); also: nearly all actives have a fitted effect of over 45% in size
How it was run: as §2

[8] = qHTS RealTime-Glo MT Cell Viability Assay in HEK293 cells - 16 hour (AID 1224872)
How it was run: as §1

[9] = qHTS RealTime-Glo MT Cell Viability Assay in HepG2 cells - 24 hour (AID 1224867); also: nearly all actives have a fitted effect of over 50% in size
How it was run: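 Luminescence read-out: viable HepG2 cells reduce a prosubstrate to a NanoLuc substrate, giving a signal proportional to live cell number. Reads taken at 0, 8, 16, 24, 32 and 40 h of compound exposure at 37 C.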

[10] = qHTS assay to identify small molecule agonists of the estrogen related receptor (ERR) signaling pathway from Tox21 library (AID 1224849; calls by dose curve; also: nearly all actives have a fitted effect of over 15% in size); settings: ERR reporter cell line, ONE-Glo luciferase, 18 h; at 92.4 µM (top of the series) unless noted
How it was run: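 Tox21 compounds tested for ERR agonism in an NTP reporter cell line: 18 h treatment at 37 C, then ONE-Glo luminescence.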
% is scaled to controls: 0 for no effect and ±100 for the full control effect.

CC(C)(C)OC(=O)c1ccc(O)cc1
inactive: outcome [1] | Potency [2] | Potency [3] | Potency [4] | outcome [5] | outcome [6] | Potency [7] | Potency [8]

CCOC(=O)CC(=O)c1ccccc1
inactive: outcome [1] | Potency [2] | outcome [9] | Potency [4] | outcome [5] | outcome [6] | Potency [7] | Potency [8]

CC(CC=O)CCCC(C)(C)O (centres undefined)
inactive: outcome [1] | Potency [2] | Potency [3] | outcome [9] | Potency [4] | outcome [5] | outcome [6] | Potency [7] | Potency [8]

CN(CCOc1ccc(NS(C)(=O)=O)cc1)CCc1ccc(NS(C)(=O)=O)cc1
inactive: outcome [1] | Potency [2] | outcome [9] | Potency [4] | outcome [5] | outcome [6] | Potency [7] | Potency [8]

OC[C@H](Cc1cccc(O)c1)[C@H](CO)Cc1cccc(O)c1
inactive: outcome [1] | Potency [2] | activity change, positive = activation [10] -21.1% | outcome [6] | Potency [8]

CC(C)(C)c1n[nH]c(=S)n(N)c1=O
inactive: outcome [1] | Potency [2] | Potency [3] | activity change, positive = activation [10] -1.28% | Potency [4] | outcome [6] | Potency [7] | Potency [8]

COc1cc(C(=S)N2CCOCC2)cc(OC)c1OC
inactive: outcome [1] | Potency [2] | Potency [3] | activity change, positive = activation [10] -0.791% [at 42.5 µM] | Potency [4] | outcome [6] | Potency [7] | Potency [8]

COCCOCCOCCOCCO
inactive: outcome [1] | Potency [2] | outcome [9] | Potency [4] | outcome [5] | outcome [6] | Potency [7] | Potency [8]

O=C(O)c1ccc(Cl)cc1Cl
inactive: outcome [1] | Potency [2] | outcome [9] | Potency [4] | outcome [5] | outcome [6] | Potency [7] | Potency [8]

NS(=O)(=O)c1ccc(NC(=O)CCC(=O)O)cc1
inactive: outcome [1] | Potency [2] | outcome [9] | Potency [4] | outcome [5] | outcome [6] | Potency [7] | Potency [8]

ClCCCl
inactive: outcome [1] | Potency [2] | Potency [3] | activity change, positive = activation [10] 12.2% | outcome [5] | outcome [6] | Potency [7] | Potency [8]

CC1=CCC(C(C)C)=CC1
inactive: outcome [1] | Potency [2] | outcome [9] | Potency [4] | outcome [5] | outcome [6] | Potency [7] | Potency [8]

O=S(=O)(O)c1ccc2cc(O)c(S(=O)(=O)O)cc2c1
inactive: outcome [1] | Potency [2] | outcome [9] | Potency [4] | outcome [5] | outcome [6] | Potency [7] | Potency [8]

CCC(C)NC(N)=O (centres undefined)
inactive: outcome [1] | Potency [2] | outcome [9] | Potency [4] | outcome [5] | outcome [6] | Potency [7] | Potency [8]

c1ccc2c(c1)ccc1c3ccccc3ccc21
inactive: outcome [1] | Potency [2] | outcome [9] | outcome [5] | outcome [6] | Potency [7] | Potency [8]

CC(=O)NCCCCCC(=O)O
inactive: outcome [1] | Potency [2] | outcome [9] | Potency [4] | outcome [5] | outcome [6] | Potency [7] | Potency [8]

CCCOC(=O)C(C)O (centres undefined)
inactive: outcome [1] | Potency [2] | outcome [9] | Potency [4] | outcome [5] | outcome [6] | Potency [7] | Potency [8]

Nc1cccc(O)c1
inactive: outcome [1] | Potency [2] | outcome [9] | Potency [4] | outcome [5] | outcome [6] | Potency [7] | Potency [8]

N[C@@H](CCC(=O)N[C@@H](CS)C(=O)NCC(=O)O)C(=O)O
inactive: activation [1] -0.104% [at 15.8 µM] | activity change, negative = cytotoxicity [2] 0.69% [at 31.6 µM] | activity change, negative = cytotoxicity [9] 0.707% [at 15.8 µM] | activity change, negative = cytotoxic [4] 7.09% [at 15.8 µM] | cytotoxicity [5] 0.542% [at 15.8 µM] | activity change, negative = cytotoxic [6] -0.349% [at 15.8 µM] | cytotoxicity increase [7] 2.27% [at 15.8 µM] | activity change, negative = cytotoxicity [8] 9.65% [at 15.8 µM]

CCC(CC)CO
inactive: outcome [1] | Potency [2] | outcome [9] | Potency [4] | outcome [5] | outcome [6] | Potency [7] | Potency [8]

CCCC/C=C/C=C\C=O
active: Potency [2] 1.6 µM
inactive: outcome [1] | outcome [9] | Potency [4] | outcome [5] | outcome [6] | Potency [8]
